# According to the supplement of paper PMC9794691:
# ± gives the standard deviation of the averaged measurements.
# Tested on: PC9
# Assay: area under confluence curve of osimertinib + compound combination regimen (DTP regrowth); compare to osimertinib-only DTP control AUC of the same experiment (AUC (confluence x time, arbitrary))
# Method: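 compare to osimertinib-only DTP control AUC of the same experiment; Long-term drug-tolerant persister (DTP) screen in EGFR-mutant NSCLC cell lines in 48-well plates. The test compound was given at one fixed dose with osimertinib, either upfront (from day 0 to the DTP stage at 10-21 days, then drug-free medium) or sequentially (osimertinib alone to the DTP stage, then the test compound). IncuCyte confluence was tracked until osimertinib-only controls regrew, and AUC was computed in Prism. AUC scale depends on experiment duration, so each row carries the same-experiment osimertinib-only DTP and DMSO control AUCs; combination activity = control minus combo AUC. Osimertinib dose not stated.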
# [1] = test compound dose 300 nM, dosing schedule: sequential, osimertinib-only DTP control AUC in same experiment: 12535, DMSO control AUC in same experiment: 43316
# [2] = test compound dose 300 nM, dosing schedule: upfront, osimertinib-only DTP control AUC in same experiment: 15354, DMSO control AUC in same experiment: 43316
# [3] = test compound dose 300 nM, dosing schedule: sequential, osimertinib-only DTP control AUC in same experiment: 29087, DMSO control AUC in same experiment: 30008
# [4] = test compound dose 300 nM, dosing schedule: upfront, osimertinib-only DTP control AUC in same experiment: 34430, DMSO control AUC in same experiment: 30008
# [5] = test compound dose 1000 nM, dosing schedule: sequential, osimertinib-only DTP control AUC in same experiment: 10968, DMSO control AUC in same experiment: 21594
# [6] = test compound dose 1000 nM, dosing schedule: upfront, osimertinib-only DTP control AUC in same experiment: 17834, DMSO control AUC in same experiment: 21594
structure (smiles),measurement,setting,value
NC1(C(=O)N[C@@H](CCO)c2ccc(Cl)cc2)CCN(c2nc[nH]c3nccc2-3)CC1 [Capivasertib] + C=CC(=O)Nc1cc(Nc2nccc(-c3cn(C)c4ccccc34)n2)c(OC)cc1N(C)CCN(C)C [osimertinib],area under confluence curve,"test compound dose 300 nM, dosing schedule: sequential, osimertinib-only DTP control AUC in same experiment: 3562, DMSO control AUC in same experiment: 31840",1390
same,area under confluence curve,"test compound dose 300 nM, dosing schedule: sequential, osimertinib-only DTP control AUC in same experiment: 10725, DMSO control AUC in same experiment: 30578",2030
same,area under confluence curve,[1],2150
same,area under confluence curve,"test compound dose 300 nM, dosing schedule: upfront, osimertinib-only DTP control AUC in same experiment: 10245, DMSO control AUC in same experiment: 30578",9240
same,area under confluence curve,[2],14600
same,area under confluence curve,"test compound dose 300 nM, dosing schedule: upfront, osimertinib-only DTP control AUC in same experiment: 19015, DMSO control AUC in same experiment: 31840",13200
Nc1nc(Nc2ccc3c(c2)CCC(N2CCCC2)CC3)nn1-c1cc2c(nn1)-c1ccccc1CCC2 (stereo not given) + C=CC(=O)Nc1cc(Nc2nccc(-c3cn(C)c4ccccc34)n2)c(OC)cc1N(C)CCN(C)C [osimertinib],area under confluence curve,"test compound dose 300 nM, dosing schedule: sequential, osimertinib-only DTP control AUC in same experiment: 11273, DMSO control AUC in same experiment: 20197",6530
same,area under confluence curve,[3],12100
same,area under confluence curve,"test compound dose 300 nM, dosing schedule: upfront, osimertinib-only DTP control AUC in same experiment: 13449, DMSO control AUC in same experiment: 20197",7530
same,area under confluence curve,[4],11700
Cc1c[nH]c2nc(Nc3ccc(N4CCN(C)CC4)c(F)c3)nc(-c3cccc(CC#N)c3)c12 + C=CC(=O)Nc1cc(Nc2nccc(-c3cn(C)c4ccccc34)n2)c(OC)cc1N(C)CCN(C)C [osimertinib],area under confluence curve,[1],1010
same,area under confluence curve,"test compound dose 300 nM, dosing schedule: sequential, osimertinib-only DTP control AUC in same experiment: 15163, DMSO control AUC in same experiment: 28684",4860
same,area under confluence curve,[3],25200
same,area under confluence curve,[2],3200
same,area under confluence curve,"test compound dose 300 nM, dosing schedule: upfront, osimertinib-only DTP control AUC in same experiment: 21337, DMSO control AUC in same experiment: 28684",6800
same,area under confluence curve,[4],25900
C[C@@H](Nc1cc(F)cc(F)c1)c1cc(C(=O)N(C)C)cc2c(=O)cc(N3CCOCC3)oc12 + C=CC(=O)Nc1cc(Nc2nccc(-c3cn(C)c4ccccc34)n2)c(OC)cc1N(C)CCN(C)C [osimertinib],area under confluence curve,"test compound dose 1000 nM, dosing schedule: sequential, osimertinib-only DTP control AUC in same experiment: 1963, DMSO control AUC in same experiment: 30580",1970 ± 150
same,area under confluence curve,"test compound dose 1000 nM, dosing schedule: sequential, osimertinib-only DTP control AUC in same experiment: 10725, DMSO control AUC in same experiment: 30578",4550
same,area under confluence curve,"test compound dose 1000 nM, dosing schedule: sequential, osimertinib-only DTP control AUC in same experiment: 12535, DMSO control AUC in same experiment: 43316",4790
same,area under confluence curve,"test compound dose 1000 nM, dosing schedule: sequential, osimertinib-only DTP control AUC in same experiment: 15163, DMSO control AUC in same experiment: 28684",5770
same,area under confluence curve,"test compound dose 1000 nM, dosing schedule: upfront, osimertinib-only DTP control AUC in same experiment: 8618, DMSO control AUC in same experiment: 30580",4780 ± 250
same,area under confluence curve,"test compound dose 1000 nM, dosing schedule: upfront, osimertinib-only DTP control AUC in same experiment: 10245, DMSO control AUC in same experiment: 30578",8450
same,area under confluence curve,"test compound dose 1000 nM, dosing schedule: upfront, osimertinib-only DTP control AUC in same experiment: 15354, DMSO control AUC in same experiment: 43316",8140
same,area under confluence curve,"test compound dose 1000 nM, dosing schedule: upfront, osimertinib-only DTP control AUC in same experiment: 21337, DMSO control AUC in same experiment: 28684",7910
Cc1cc2cc(C(=O)c3cnn(-c4cnc(Oc5c(F)cccc5F)cc4C)c3N)[nH]c2cc1NS(C)(=O)=O + C=CC(=O)Nc1cc(Nc2nccc(-c3cn(C)c4ccccc34)n2)c(OC)cc1N(C)CCN(C)C [osimertinib],area under confluence curve,[5],7640
same,area under confluence curve,[6],9050
COc1nn(C)cc1Nc1nccc(-c2c[nH]c3c(NC(=O)[C@@H](C)N4CCN(C)CC4)cccc23)n1 + C=CC(=O)Nc1cc(Nc2nccc(-c3cn(C)c4ccccc34)n2)c(OC)cc1N(C)CCN(C)C [osimertinib],area under confluence curve,[5],8030
same,area under confluence curve,[6],15000
CN(C)C/C=C/C(=O)Nc1ccc(C(=O)Nc2cccc(Nc3ncc(Cl)c(-c4c[nH]c5ccccc45)n3)c2)cc1 + C=CC(=O)Nc1cc(Nc2nccc(-c3cn(C)c4ccccc34)n2)c(OC)cc1N(C)CCN(C)C [osimertinib],area under confluence curve,"test compound dose 1000 nM, dosing schedule: sequential, osimertinib-only DTP control AUC in same experiment: 11414, DMSO control AUC in same experiment: 31219",12600
same,area under confluence curve,"test compound dose 1000 nM, dosing schedule: upfront, osimertinib-only DTP control AUC in same experiment: 18848, DMSO control AUC in same experiment: 31219",21300
Cc1cc(Nc2ncnc3ccc(NC4=NC(C)(C)CO4)cc23)ccc1Oc1ccn2ncnc2c1 [Tucatinib] + C=CC(=O)Nc1cc(Nc2nccc(-c3cn(C)c4ccccc34)n2)c(OC)cc1N(C)CCN(C)C [osimertinib],area under confluence curve,"test compound dose 1000 nM, dosing schedule: sequential, osimertinib-only DTP control AUC in same experiment: 13992, DMSO control AUC in same experiment: 30002",11100
same,area under confluence curve,"test compound dose 1000 nM, dosing schedule: sequential, osimertinib-only DTP control AUC in same experiment: 16279, DMSO control AUC in same experiment: 29345",17500
same,area under confluence curve,"test compound dose 1000 nM, dosing schedule: upfront, osimertinib-only DTP control AUC in same experiment: 19769, DMSO control AUC in same experiment: 29345",18600
same,area under confluence curve,"test compound dose 1000 nM, dosing schedule: upfront, osimertinib-only DTP control AUC in same experiment: 22377, DMSO control AUC in same experiment: 30002",17200
CCN(c1cc(-c2ccc(CN3CCOCC3)cc2)cc(C(=O)NCc2c(C)cc(C)[nH]c2=O)c1C)C1CCOCC1 [Tazemetostat] + C=CC(=O)Nc1cc(Nc2nccc(-c3cn(C)c4ccccc34)n2)c(OC)cc1N(C)CCN(C)C [osimertinib],area under confluence curve,"test compound dose 1000 nM, dosing schedule: sequential, osimertinib-only DTP control AUC in same experiment: 14030, DMSO control AUC in same experiment: 30326",11100
same,area under confluence curve,"test compound dose 1000 nM, dosing schedule: upfront, osimertinib-only DTP control AUC in same experiment: 20885, DMSO control AUC in same experiment: 30326",16200
C[C@@H]1COCCN1c1cc(C2([S@](C)(=N)=O)CC2)nc(-c2cc[nH]c3nccc2-3)n1 + C=CC(=O)Nc1cc(Nc2nccc(-c3cn(C)c4ccccc34)n2)c(OC)cc1N(C)CCN(C)C [osimertinib],area under confluence curve,"test compound dose 1000 nM, dosing schedule: sequential, osimertinib-only DTP control AUC in same experiment: 15001, DMSO control AUC in same experiment: 22064",14300
same,area under confluence curve,"test compound dose 1000 nM, dosing schedule: sequential, osimertinib-only DTP control AUC in same experiment: 15044, DMSO control AUC in same experiment: 30604",12300
same,area under confluence curve,"test compound dose 1000 nM, dosing schedule: upfront, osimertinib-only DTP control AUC in same experiment: 20672, DMSO control AUC in same experiment: 30604",15900
same,area under confluence curve,"test compound dose 1000 nM, dosing schedule: upfront, osimertinib-only DTP control AUC in same experiment: 24924, DMSO control AUC in same experiment: 22064",16500
